From PubChem BioAssay
Only a selection was taken, and hits are over-represented in it overall.
ST2 IL33 inh: inhibitors of human ST2 (IL1RL1) binding to IL-33. Q01638. AlphaLISA ST2-Fc/biotin-IL-33 interaction, 1 h. inhibition, % for hits at 17 µM. hit rate 2.3% among 78,000. AID 1259354; in the data active means inhibition above about 30%
Target sequence (Q01638 whole entry, looked up): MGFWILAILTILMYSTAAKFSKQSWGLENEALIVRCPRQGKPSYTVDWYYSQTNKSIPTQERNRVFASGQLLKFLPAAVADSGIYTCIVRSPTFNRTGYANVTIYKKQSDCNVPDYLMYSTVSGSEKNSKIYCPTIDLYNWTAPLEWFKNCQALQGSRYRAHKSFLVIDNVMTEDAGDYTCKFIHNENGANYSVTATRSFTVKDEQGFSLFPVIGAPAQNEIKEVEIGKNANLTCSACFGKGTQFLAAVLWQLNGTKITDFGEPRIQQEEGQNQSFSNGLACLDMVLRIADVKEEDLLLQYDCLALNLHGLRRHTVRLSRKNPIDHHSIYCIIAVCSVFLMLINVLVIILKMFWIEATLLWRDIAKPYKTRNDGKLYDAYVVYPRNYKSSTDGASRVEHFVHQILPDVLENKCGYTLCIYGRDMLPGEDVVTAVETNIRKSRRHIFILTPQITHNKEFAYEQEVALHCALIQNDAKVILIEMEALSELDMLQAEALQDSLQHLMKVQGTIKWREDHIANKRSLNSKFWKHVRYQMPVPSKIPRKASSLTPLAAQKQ
* marks the source's active call; other numbers are inactive results; i = inactive; ! = a repeat was not active.

SMILES | ST2 IL33 inh
CCCn1cnc2c(cnn2-c2ccc(F)cc2)c1=O | i
CN(C)c1nc2ncnc(SCC(=O)Nc3ccccc3Cl)c2s1 | i
CC(C)CC(C(=O)Nc1cccc(C(F)(F)F)c1)N1C(=O)c2ccccc2C1=O (stereo not drawn) | i
C=CCNC(=O)c1c[nH]n2c(=O)c(Cc3ccc(F)cc3)c(C)nc12 | i
CS(=O)(=O)c1ccc2nc(NC(=O)Nc3ccccc3)sc2c1 | i
CC1CC(C)CN(C(=O)C2CCC(CNS(=O)(=O)c3cccc4nsnc34)CC2)C1 (stereo not drawn) | i
COc1cc(NCC2(c3ccccc3)CCN(C)CC2)ncn1 | 31%*
COc1ccc([N+](=O)[O-])cc1-n1cccc1 | 39%*
O=C(O)c1ccc(NC2=CC(=NS(=O)(=O)c3ccc(Cl)cc3)c3ccccc3C2=O)cc1 | 48%*
COc1cc(NCc2cc(F)cc3c(C)c(C)[nH]c23)ncn1 | i
COc1ccc(OC)c(C=Nc2ccc(S(N)(=O)=O)cc2)c1 | i
CSC1=N/C(=C\c2cc3c(cc2Br)OCO3)C(=O)S1 | i
Cc1ccc(C(=O)Nc2ccccc2C)cc1 | i
CC1CCCCN1CCNC(=O)c1cc(-c2ccncc2)nc2ccccc12 (stereo not drawn) | i
Cc1cc(NC(=O)Cn2cc([N+](=O)[O-])cn2)c2ccccc2n1 | i
CCOc1ccc(Nc2nc(C)c([N+](=O)[O-])c(Nc3ccccc3)n2)cc1 | i
Cc1cc(C)[n+]2nc([S-])sc2n1 | i
Cc1cccc(NC(c2ccccc2)c2ccc3ccc(C)nc3c2O)n1 (stereo not drawn) | 36%*
COc1cccc2cc(C(=O)NC(C)=O)c(=Nc3ccccc3F)oc12 | 33%*
COC(=O)c1cccc(C(=O)N2CCC3(CC2)CC3C(=O)NCCc2cccc(OC)c2)c1 (stereo not drawn) | i
CN1C[C@@H](NC(=O)c2cccnc2)C[C@H]1c1nc(-c2ccc(Cl)cc2)no1 | i
Cc1nc(-c2ccc(O)cc2)cs1 | i
CCn1cnc(C(=O)NC)c1C(=O)NC | i
NC(=O)NC(=O)CC1Sc2ccc(C(F)(F)F)cc2NC1=O (stereo not drawn) | i
COc1ccc(N2CC(NC(=O)c3ccco3)CC2=O)cc1 (stereo not drawn) | i
SMILES | ST2 IL33 inh
Cn1c(=O)c2c(nc3n(Cc4ccccn4)c(-c4ccc(F)cc4)cn23)n(C)c1=O | i
O=C1N=C(N2CCOCC2)S/C1=C/c1ccc(Cl)cc1 | i
COc1ccc(CNC(=O)C2(O)c3ccccc3NC(=O)N2c2cccc(OC)c2)cc1 (stereo not drawn) | i
Cc1ccc(NC(=O)COc2ccc(Cl)cc2)cc1[N+](=O)[O-] | i
CN(CCC1CCOCC1)C(=O)CC1C(=O)NCCN1Cc1cccc2ccccc12 (stereo not drawn) | i
COc1ccccc1OCCOc1ccc([N+](=O)[O-])cc1/C=C1/C(=O)N(c2ccccc2)N=C1C | i
O=C1C(=Nc2cccc(F)c2)c2ccccc2N1CN1CCN(c2ccccc2)CC1 | i
COc1cc(NC(=O)C(C(C)C)N2C(=O)c3ccccc3C2=O)c(OC)cc1Cl (stereo not drawn) | 41%*
O=C(N/C(=C\c1ccc2c(c1)OCO2)C(=O)N1CCOCC1)c1ccc(Br)cc1 | i
CC1CC(C)CN(CCCNS(=O)(=O)c2cccc3cccnc23)C1 (stereo not drawn) | i
Cc1sc2ncnc(NC3CCCCCC3)c2c1S(=O)(=O)N1CCC(C)CC1 | i
COc1ccc(OC)c(C=Nc2ccc(S(=O)(=O)Nc3ccccn3)cc2)c1 | i
COc1cc(C2C(C#N)=C(N)OC3=C2C(=O)CC(c2ccccc2)C3)cc(OC)c1OC (stereo not drawn) | i
O=C(CN1C(=O)C(=O)c2ccccc21)Nc1ccc(Br)cc1 | i
CCOc1ccc2c(=O)c(Oc3ccccc3)c(C)oc2c1C | i
O=C(NCCN1CCOCC1)c1ccc2c(c1)ncn2C1CCCCCC1 | i
Cc1ccccc1NC1=CC(=NS(=O)(=O)c2ccc(F)cc2)c2ccccc2C1=O | 77%*
O=C1OC(Nc2ccc(Cl)cc2Cl)c2ccccc21 (stereo not drawn) | i
CC(C)OCCCNC(=O)CN1C(=O)/C(=C\c2ccc(C(F)(F)F)cc2)Sc2ccccc21 | i
O=C1C=C(c2cccs2)C[C@H](c2ccccc2)[C@H]1n1nnc([N+](=O)[O-])n1 | 41%*
CCN(CC)C(=O)C1CCCN(Cc2ccc(OC)cc2)C1 (stereo not drawn) | i
COc1ccccc1NC1=CC(=NS(=O)(=O)c2ccccc2)c2ccccc2C1=O | 95%*
